Experimental data from PubChem BioAssay (NCI).
Compounds without any hit were thinned out: in the full panel of roughly 83,000, 20% have a hit.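 Compound tested at a single concentration for 48 hours in 96-well plates; a percent growth value below 10 was scored as active.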

Experiments:
Assay in all cases: NCI-60 one-dose screen, 48 h (100 = growth as untreated, 0 = no growth, -100 = all killed)
Conditions in all cases: 10 µM unless noted
[1] = tested on: HCT-15 colon
[2] = tested on: HT29 colon
[3] = tested on: SNB-75 CNS
[4] = tested on: SNB-19 CNS
[5] = tested on: U251 CNS
[6] = tested on: PC-3 prostate
[7] = tested on: SK-MEL-5 melanoma
[8] = tested on: LOX IMVI melanoma
[9] = tested on: SK-MEL-28 melanoma
[10] = tested on: SK-MEL-2 melanoma
[11] = tested on: EKVX NSCLC
[12] = tested on: SN12C renal
[13] = tested on: UO-31 renal
[14] = tested on: TK-10 renal
[15] = tested on: ACHN renal
[16] = tested on: CAKI-1 renal
[17] = tested on: CCRF-CEM leukemia
[18] = tested on: A498 renal
[19] = tested on: MOLT-4 leukemia
[20] = tested on: UACC-62 melanoma

Measured: growth

COc1ccc(C2=C(c3ccccc3)c3ccc(OC(C)=O)cc3OC2(C)C)cc1
inactive: [1] 80.4% | [2] 105% | [3] 118% | [4] 111% | [5] 95.7% | [6] 72.4% | [7] 93.1% | [8] 71.4% | [9] 100% | [10] 94.9% | [11] 82.3% | [12] 93% | [13] 90.6% | [14] 116% | [15] 76.3% | [16] 67.8% | [17] 50.3%

Fc1ccccc1CSc1ncnc2nc[nH]c12
inactive: [1] 114% | [2] 107% | [3] 105% | [4] 94.3% | [5] 106% | [6] 105% | [7] 105% | [8] 96.4% | [9] 112% | [10] 86.6% | [11] 113% | [12] 101% | [13] 94.9% | [14] 142% | [15] 107% | [16] 103% | [18] 112% | [17] 117% | [19] 92.3%

O=c1[nH]c(=O)[nH]c(=S)[nH]1
inactive: [1] 103% | [2] 99.1% | [3] 96.5% | [4] 101% | [5] 103% | [6] 102% | [7] 102% | [8] 98.1% | [9] 102% | [10] 103% | [11] 97.8% | [12] 94.3% | [13] 89.2% | [14] 95.8% | [15] 94.3% | [16] 94.9% | [17] 101% | [19] 105%

[O-][n+]1ccccc1CCN(O)CCc1cccc[n+]1[O-]
inactive: [1] 99.3% | [2] 98.5% | [3] 85.4% | [4] 102% | [5] 105% | [6] 91.8% | [7] 95.3% | [8] 97.9% | [9] 116% | [10] 92.9% | [11] 99.4% | [12] 105% | [13] 75.5% | [14] 104% | [15] 95.8% | [16] 94.7% | [17] 99.5% | [19] 98%

CC1(c2ccccc2)NC(=O)N(CC(=O)Nc2cccc(I)c2)C1=O (centres undefined)
inactive: [1] 92.9% | [2] 95.9% | [3] 66.8% | [4] 84.7% | [5] 88.7% | [6] 67.9% | [7] 31.1% | [8] 93.8% | [9] 93% | [10] 77.5% | [11] 106% | [12] 96.9% | [13] 69.8% | [14] 96.1% | [15] 91.4% | [16] 72.9% | [18] 70.5% | [17] 88.5% | [19] 85.3%

COc1cc(NCC(C)(O)CN(CC(C)C)CC(C)C)c2nc(C)ccc2c1 (centres undefined)
inactive: [1] 67.7% | [2] 82% | [3] 81.4% | [4] 87.9% | [5] 94.9% | [6] 64.5% | [7] 86.4% | [20] 68.3% | [9] 99.3% | [10] 96.8% | [11] 91.5% | [12] 81% | [13] 54.5% | [14] 119% | [16] 67.7% | [18] 56.5% | [17] 85.4% | [19] 80.7%

CC(=O)N1N=C(c2cccc(Nc3ccncc3)c2)CC1c1ccc2c(c1)OCO2 (centres undefined)
inactive: [1] 81.2% | [2] 32.7% | [3] 80.2% | [4] 94.8% | [5] 82.8% | [6] 79% | [7] 81.6% | [20] 91.9% | [9] 93.8% | [10] 99.9% | [11] 63% | [12] 81% | [13] 84.5% | [14] 98.1% | [16] 81.8% | [18] 70.7% | [17] 81.2% | [19] 77.7%

CC1(C)[C@H](O)CC[C@]2(C)[C@@H]1CC[C@@]13C[C@@H](CC[C@H]12)[C@@](O)(CO)C3
inactive: [1] 105% | [2] 112% | [3] 102% | [4] 99.7% | [5] 108% | [6] 111% | [7] 101% | [20] 105% | [9] 108% | [10] 106% | [11] 104% | [12] 103% | [13] 93.6% | [14] 108% | [15] 106% | [16] 97.8% | [18] 96.9% | [17] 106% | [19] 108%

CC(C)(C#N)N1CCN(c2ccccc2Cl)CC1
inactive: [1] 103% | [2] 96.4% | [3] 102% | [4] 118% | [5] 102% | [6] 102% | [7] 114% | [8] 87.3% | [9] 112% | [10] 103% | [11] 97.2% | [12] 108% | [13] 81.8% | [14] 104% | [15] 109% | [16] 94.5% | [17] 100% | [19] 97.8%
